# Laboratory results reported in PubChem BioAssay AID1159580 (chemical genetic matrix, 2015).
# Screen size: about 5,500 compounds; about 2,000 (36%) were called active. Inconclusive results (about 18%) are left out. This is one part of the list. Values without a mark were called inactive. No stated cut-off is given here; in the data, active means normalized growth mostly below about 0.91 (no sharp cut-off); inconclusive means no clear call, values can overlap the other calls; inactive means mostly above about 0.92.
# Test: chemical genetic growth profiling, strain panel (AID 1159580);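 further: tested at 20 µM; growth read once vehicle control cultures reached saturation at 30 °C; 1 = growth at the plate median or of vehicle wells; lower values mean less growth of the strain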
# Conditions: growth OD
structure (smiles),measurement,setting,value
CC(C)=CCCC1(C)C=Cc2c(O)c3c(c(CC=C(C)C)c2O1)OC12C(=CC4CC1C(C)(C)OC2(C/C=C(/C)C(=O)O)C4=O)C3=O (stereo not drawn),normalized growth,"S. cerevisiae deletion strains, locus YJL187C, strain SWE1, hits give low values",0.851 (active)
same,normalized growth,"S. cerevisiae deletion strains, locus YJR043C, strain POL32, hits give low values",0.821 (active)
same,normalized growth,"S. cerevisiae deletion strains, locus YJR066W, strain TOR1, hits give low values",0.825
same,normalized growth,"S. cerevisiae deletion strains, locus YKL009W, strain mrt4, hits give low values",0.965
same,normalized growth,"S. cerevisiae deletion strains, locus YKL068W, hits give low values",0.943
same,normalized growth,"S. cerevisiae deletion strains, locus YKL085W, strain MDH1 (second series), hits give low values",0.925 (active)
same,normalized growth,"S. cerevisiae deletion strains, locus YKL085W, strain MDH1, hits give low values",0.925 (active)
same,normalized growth,"S. cerevisiae deletion strains, locus YKL160W, strain elf1, hits give low values",0.842 (active)
same,normalized growth,"S. cerevisiae deletion strains, locus YKR001C, strain vps1, hits give low values",0.628 (active)
same,normalized growth,"S. cerevisiae deletion strains, locus YKR026C, strain gcn3, hits give low values",0.973
same,normalized growth,"S. cerevisiae deletion strains, locus YKR091W, strain srl3, hits give low values",0.96
same,normalized growth,"S. cerevisiae deletion strains, locus YLL001W, strain dnm1, hits give low values",0.881 (active)
same,normalized growth,"S. cerevisiae deletion strains, locus YLL026W, hits give low values",0.888 (active)
same,normalized growth,"S. cerevisiae deletion strains, locus YLL041C, strain sdh2, hits give low values",0.958
same,normalized growth,"S. cerevisiae deletion strains, locus YLR027C, strain aat2, hits give low values",0.827 (active)
same,normalized growth,"S. cerevisiae deletion strains, locus YLR039C, strain RIC1, hits give low values",0.873
same,normalized growth,"S. cerevisiae deletion strains, locus YLR058C, strain SHM2, hits give low values",0.884 (active)
same,normalized growth,"S. cerevisiae deletion strains, locus YLR102C, strain apc9, hits give low values",0.97
same,normalized growth,"S. cerevisiae deletion strains, locus YLR113W, strain HOG1, hits give low values",0.685 (active)
same,normalized growth,"S. cerevisiae deletion strains, locus YLR221C, strain rsa3, hits give low values",0.871 (active)
same,normalized growth,"S. cerevisiae deletion strains, locus YLR258W, strain gsy2, hits give low values",0.861 (active)
same,normalized growth,"S. cerevisiae deletion strains, locus YLR262C, strain YPT6 (second series), hits give low values",0.685 (active)
same,normalized growth,"S. cerevisiae deletion strains, locus YLR262C, strain YPT6, hits give low values",0.783
same,normalized growth,"S. cerevisiae deletion strains, locus YLR268W, strain sec22, hits give low values",0.84 (active)
same,normalized growth,"S. cerevisiae deletion strains, locus YLR320W, strain mms22, hits give low values",0.732 (active)
same,normalized growth,"S. cerevisiae deletion strains, locus YLR330W, strain CHS5, hits give low values",0.756 (active)
same,normalized growth,"S. cerevisiae deletion strains, locus YLR342W, strain FKS1 (second series), hits give low values",0.703 (active)
same,normalized growth,"S. cerevisiae deletion strains, locus YLR342W, strain FKS1, hits give low values",0.854 (active)
same,normalized growth,"S. cerevisiae deletion strains, locus YLR357W, strain rsc2, hits give low values",1.02
same,normalized growth,"S. cerevisiae deletion strains, locus YLR370C, strain arc18, hits give low values",0.984
same,normalized growth,"S. cerevisiae deletion strains, locus YLR371W, strain rom2, hits give low values",0.955
same,normalized growth,"S. cerevisiae deletion strains, locus YLR384C, strain iki3, hits give low values",0.989
same,normalized growth,"S. cerevisiae deletion strains, locus YLR418C, strain cdc73, hits give low values",0.487 (active)
same,normalized growth,"S. cerevisiae deletion strains, locus YML016C, strain PPZ1, hits give low values",0.963
same,normalized growth,"S. cerevisiae deletion strains, locus YML032C, strain rad52, hits give low values",0.879 (active)
same,normalized growth,"S. cerevisiae deletion strains, locus YML120C, strain ndi1, hits give low values",0.855 (active)
same,normalized growth,"S. cerevisiae deletion strains, locus YML124C, strain tub3, hits give low values",0.979
same,normalized growth,"S. cerevisiae deletion strains, locus YMR058W, strain fet3, hits give low values",0.507 (active)
same,normalized growth,"S. cerevisiae deletion strains, locus YMR078C, strain ctf18, hits give low values",0.98
same,normalized growth,"S. cerevisiae deletion strains, locus YMR125W, strain sto1, hits give low values",0.938
same,normalized growth,"S. cerevisiae deletion strains, locus YMR129W, hits give low values",0.951
same,normalized growth,"S. cerevisiae deletion strains, locus YMR205C, strain PFK2, hits give low values",0.623 (active)
same,normalized growth,"S. cerevisiae deletion strains, locus YMR223W, strain ubp8, hits give low values",0.853 (active)
same,normalized growth,"S. cerevisiae deletion strains, locus YMR231W, strain pep5, hits give low values",0.911 (active)
same,normalized growth,"S. cerevisiae deletion strains, locus YMR263W, strain SAP30, hits give low values",0.947
same,normalized growth,"S. cerevisiae deletion strains, locus YMR307W, strain GAS1, hits give low values",0.571 (active)
same,normalized growth,"S. cerevisiae deletion strains, locus YNL067W, strain RPL9B, hits give low values",0.93
same,normalized growth,"S. cerevisiae deletion strains, locus YNL071W, strain lat1, hits give low values",0.324 (active)
same,normalized growth,"S. cerevisiae deletion strains, locus YNL153C, strain GIM3, hits give low values",0.923
same,normalized growth,"S. cerevisiae deletion strains, locus YNL183C, strain NPR1, hits give low values",0.8 (active)
same,normalized growth,"S. cerevisiae deletion strains, locus YNL209W, strain ssb2, hits give low values",0.76 (active)
same,normalized growth,"S. cerevisiae deletion strains, locus YNL233W, strain BNI4, hits give low values",0.772 (active)
same,normalized growth,"S. cerevisiae deletion strains, locus YNL248C, strain rpa49, hits give low values",0.976
same,normalized growth,"S. cerevisiae deletion strains, locus YNL250W, strain rad50, hits give low values",0.952
same,normalized growth,"S. cerevisiae deletion strains, locus YNL271C, strain bni1, hits give low values",0.981
same,normalized growth,"S. cerevisiae deletion strains, locus YNL298W, strain CLA4, hits give low values",0.976
same,normalized growth,"S. cerevisiae deletion strains, locus YNL307C, strain MCK1, hits give low values",0.382 (active)
same,normalized growth,"S. cerevisiae deletion strains, locus YNL322C, strain KRE1 (second series), hits give low values",0.964
same,normalized growth,"S. cerevisiae deletion strains, locus YNR049C, strain mso1, hits give low values",0.978
same,normalized growth,"S. cerevisiae deletion strains, locus YNR052C, strain pop2, hits give low values",0.928
same,normalized growth,"S. cerevisiae deletion strains, locus YOL012C, strain htz1",0.349
same,normalized growth,"S. cerevisiae deletion strains, locus YOL147C, strain pex11, hits give low values",0.929 (active)
same,normalized growth,"S. cerevisiae deletion strains, locus YOR001W, strain rrp6, hits give low values",0.918
same,normalized growth,"S. cerevisiae deletion strains, locus YOR061W, strain CKA2, hits give low values",0.785 (active)
same,normalized growth,"S. cerevisiae deletion strains, locus YOR069W, strain VPS5, hits give low values",0.975
same,normalized growth,"S. cerevisiae deletion strains, locus YOR070C, strain gyp1, hits give low values",0.796 (active)
same,normalized growth,"S. cerevisiae deletion strains, locus YOR080W, strain dia2, hits give low values",0.982
same,normalized growth,"S. cerevisiae deletion strains, locus YOR083W, strain WHI5, hits give low values",0.842 (active)
same,normalized growth,"S. cerevisiae deletion strains, locus YOR106W, strain vam3, hits give low values",0.662 (active)
same,normalized growth,"S. cerevisiae deletion strains, locus YOR136W, strain idh2, hits give low values",0.958
same,normalized growth,"S. cerevisiae deletion strains, locus YOR144C, strain elg1, hits give low values",0.946
same,normalized growth,"S. cerevisiae deletion strains, locus YOR184W, strain ser1, hits give low values",0.64 (active)
same,normalized growth,"S. cerevisiae deletion strains, locus YOR231W, strain MKK1, hits give low values",0.884
same,normalized growth,"S. cerevisiae deletion strains, locus YOR265W, strain rbl2, hits give low values",0.886 (active)
same,normalized growth,"S. cerevisiae deletion strains, locus YOR270C, strain vph1, hits give low values",0.632 (active)
same,normalized growth,"S. cerevisiae deletion strains, locus YOR290C, strain snf2, hits give low values",0.836 (active)
same,normalized growth,"S. cerevisiae deletion strains, locus YOR316C, strain cot1, hits give low values",0.97
same,normalized growth,"S. cerevisiae deletion strains, locus YPL051W, strain arl3, hits give low values",0.764 (active)
same,normalized growth,"S. cerevisiae deletion strains, locus YPL078C, strain atp4, hits give low values",0.885 (active)
same,normalized growth,"S. cerevisiae deletion strains, locus YPL106C, strain sse1, hits give low values",1.01
same,normalized growth,"S. cerevisiae deletion strains, locus YPL240C, strain hsp82, hits give low values",0.908 (active)
same,normalized growth,"S. cerevisiae deletion strains, locus YPL256C, strain CLN2, hits give low values",0.816 (active)
same,normalized growth,"S. cerevisiae deletion strains, locus YPR119W, strain clb2, hits give low values",0.988
same,normalized growth,"S. cerevisiae deletion strains, locus YPR141C, strain kar3, hits give low values",0.982
same,normalized growth,"S. cerevisiae deletion strains, locus YPR163C, strain tif3, hits give low values",0.9 (active)
same,normalized growth,"S. cerevisiae deletion strains, locus YPR167C, strain met16, hits give low values",0.91 (active)
same,normalized growth,"S. cerevisiae deletion strains, strain wtn01, hits give low values",0.868 (active)
same,normalized growth,"S. cerevisiae strains, strain wild type, hits give low values",0.78 (active)
